Hit rate of the full screen: of about 130,000 compounds, about 1,900 (1.5%) were called active. About 5% were inconclusive and are not listed. Calls come from the whole dose curve; as a rule, active = well fitted cell-killing curve with a large enough effect; inconclusive = small, poorly fitted or top-dose-only effect; inactive = no such curve, though single readings can be large or run the other way. The list comes from a sample in which actives are over-represented; it also holds similar structures and randomly drawn compounds. A call without a number means that no potency is given here.
Potency is the fitted concentration of half-maximal effect.

The assay is described as follows: qHTS Screen for Compounds that Selectively Target Cancer Cells with p53 Mutations: Cytotoxicity of p53ts Cells at the Nonpermissive Temperature. Note: nearly all actives have a fitted effect of over 55% in size. The settings on record: H1299-p53A138V viability at 39C, ATP luminescence, 24 h; series mostly up to 46.1 µM. The text has this: NIH Chemical Genomics Center [NCGC] NIH Molecular Libraries Screening Centers Network [MLSCN] MLSCN Grant: 1 X01 MH079844-01 Assay Submitter (PI): Dr. SUN, YI, University of Michigan NCGC Assay Overview: Synthetic Lethal Screen for Compounds to Kill Cancer Cells with p53 Mutation. Tumor suppressor gene p53 serves as a major cellular barrier against tumorigenesis. […] The goal of this screening is to identify small molecule probes that selectively kill cancer cells with mutations in p53. This screening was carried out using two lines of H1299 lung cancer cells. The H1299-p53 A138V line express a temperature sensitive p53 mutant (p53ts) in which the mutant p53 protein (A138V) is in the mutant confirmation when grown at 39C (the nonpermissive temperature) and in the wild type conformation when grown at 32C (the permissive temperature). A H1299-neo line (p53 null) grown at both 39C and 32C were used as counter-screens to filter out false positive associated with temperature shifting. The small molecular compounds that selectively target mutant p53-containing cancer cells were selected as candidate probes for further study. A cytotoxicity assay based on the measurement of ATP contents in cells was used in this screen. Concentration-responses of all the compounds in the library collection were determined in qHTS using the cell lines and temperature conditions as above.
NCGC Assay Protocol Summary: Both the H1299-p53A138V and H1299-neo cell lines were provided by Dr.Yi Sun, a PI at the University Michigan. The cells were maintained and cultured at 37C. The resuspended frozen cells were used to plate the cells in the 1536-well assay plates at a density of 600 cells per well in 5 ul medium. The assay plates with the cells were incubated at 37C for 16 to 30 hours before the experiments. The library compounds in DMSO solution were added to the cells in assay plates and incubated 24 hours at 39C (for mutant p53 conformation) or 32C (for normal p53 conformation as control). An ATP_lite assay kit (PerkinElmer) was used to determine the cell viability. Tomaxifen (100uM) was used as the positive control for cell killing. Data were normalized to the controls for basal activity (DMSO only) and 100% killing (100uM tamoxifen). AC50 values were determined from concentration-response data modeled with the standard Hill equation. P53 assay protocol: 1. Reagent; 5 uL H1299-p53A138V or H1299-neo cell cells/well 2. Time; overnight; 37C incubation 3. Compounds; 23 nL; 5.9 nM to 46 uM 4. Controls; 23 nL; Tamoxifen 100 uM 5. Time; 24 hr; 39C incubation 6. Reagent; 3 uL; ATP_Lite reagent 7. Time; 20 min; Room Temperature 8. Detection; Luminescence; Viewlux plate reader Keywords: p53, synthetic lethal, cancer, cell viability, cytotoxicity, H1299 cell line, luminescence, MLSMR, MLSCN, NIH Roadmap, qHTS, NCGC
Consider `CC(C)c1ccc(-c2nn[nH]n2)cc1`, for which the Potency was 12.6 µM (active).
Next, `COc1ccc(Nc2cc(C(=O)NCCCN(C)c3ccccc3)c3ccccc3n2)c(OC)c1`: “inactive”.
Next, `CCOC(=O)c1c(S(=O)(=O)N2CCC(C(=O)NCc3ccccc3OC)CC2)c(C)n(C)c1C`: “inactive”; `O=C(Nc1cc(-c2nc3ccccc3o2)ccc1Cl)c1cc([N+](=O)[O-])ccc1N1CCOCC1`: “inactive”.
Next, `O=C(CSc1ncc(-c2ccccc2)[nH]1)Nc1ccc(F)cc1F`: “inactive”; `COc1ccc(-n2ncc3c(N4CCCc5ccccc54)ncnc32)cc1`: 10 µM (active).
For `O=C(Nc1ncccn1)c1cccs1`, the Potency result is “inactive”.
Next, `COc1ccc(OC)c(CCNC(=O)CCCn2c(=O)c3cccn3c3cccnc32)c1`: “inactive”.
The same measure for `CC(C)c1ccc(NC(=O)c2ccc(Cn3nc(N4CCN(c5ccccc5)CC4)ccc3=O)o2)cc1`: “inactive”; for `CCCCN1C(=O)c2[nH]nc(-c3ccccc3O)c2C1c1cccc(OCc2ccccc2)c1` (stereo unspecified): 25.1 µM (active); for `CCOc1ccc(OCC)c(NS(=O)(=O)c2ccc3[nH]c(=O)ccc3c2)c1`: “inactive”.
The same measure for `CCCCC(C(=O)OCC(=O)c1ccc(OC)cc1)N1C(=O)c2ccccc2C1=O` (stereo unspecified): “inactive”; for `CC(C)(C)NC(=O)CSc1nc(-c2ccc(F)cc2)cc(C(F)(F)F)n1`: “inactive”.
Turning to `CCCCS(=O)(=O)c1oc(-c2cccs2)nc1S(=O)(=O)c1ccccc1`, the Potency is 3.16 µM (active).
The same measure for `Cc1cccc(N2CCN(c3ccc(C(=O)O)cc3NC(=O)c3ccccc3F)CC2C)c1` (stereo unspecified): “inactive”; for `CCCc1nnc(NC(=O)c2cc(OC)cc(OC)c2)s1`: “inactive”; for `N#Cc1cccc(-c2ccc3ncnc(NCc4cccs4)c3c2)c1`: 12.6 µM (active).
Take `CCOc1ccc(CNC(=O)C2CCCN(S(=O)(=O)N(CC)c3ccc(OCC)cc3)C2)cc1` (stereo unspecified): the Potency result is “inactive”.
On to `CCC(=O)N1c2ccccc2CC1C(=O)N1CCN(c2ccccc2)CC1` (stereo unspecified), for which the Potency entry is “inactive”.
Consider `Cc1ccsc1C(=O)OCC(=O)c1cc(C)n(CC2CCCO2)c1C` (stereo unspecified), for which the Potency was 7.94 µM (active).
Next, `Clc1ccccc1CSc1nncn2c1cc1occc12`: “inactive”; `Cc1ccc(NC(=O)c2cccc(N(C)C)c2)cc1NC(=O)c1ccc(O)cc1`: 7.94 µM (active).
Next, `Cc1ccccc1NC(=O)CNc1ccccc1N1CCCCC1`: “inactive”; `Cc1cccc(NC(=O)CSc2ncc(-c3ccccc3)[nH]2)c1C`: “inactive”.
As for `CCCc1[nH]nc2c1C(c1ccc(Br)s1)C(C#N)=C(N)O2` (stereo unspecified), the Potency result is “inactive”.
For the molecule `CCC1CCCCN1S(=O)(=O)c1ccc(NC(=O)c2cc(=O)c3ccccc3o2)cc1` (stereo unspecified), the Potency entry was “inactive”.
Next, `Cc1oc2ccc(O)c(CN3CCCCC3)c2c1C(=O)Nc1cccc(C(F)(F)F)c1`: 12.6 µM (active).
The same measure for `Cc1cc(F)ccc1NS(=O)(=O)c1ccc(-n2cccn2)cc1`: “inactive”; for `Cc1cc(/C=N/n2cnnc2)c(C)n1-c1cccc(C(=O)O)c1`: “inactive”.
With `Cc1ccc(C(=O)Nc2ccc(OCc3cc(=O)n4c5c(sc4n3)CCCC5)cc2)cc1`, the Potency entry is “inactive”.
Next, `COc1ccc(CCN(C)CCN2C(=O)c3ccccc3C2=O)cc1OC`: “inactive”; `O=C(/C=C/c1cn(CC(O)CN2CCc3ccccc32)c2ccccc12)c1ccc(Br)cc1` (stereo unspecified): “inactive”; `COc1ccc(Cn2c(C(=O)O)c(CNCCc3cccs3)c3ccc(OC)cc32)cc1`: “inactive”.
The same measure for `COc1ccc(C2C(C#N)=C(N)Oc3n[nH]c(C)c32)cc1CN1CCN(c2ccc(F)cc2)CC1` (stereo unspecified): “inactive”.
Next, `Cc1ccc(C)c2sc(NC(=O)c3ccc(S(=O)(=O)N4CCCC4)cc3)nc12`: “inactive”; `Cc1ccccc1-n1c(C)cc(/C=C2\NC(=O)NC2=O)c1C`: 8.91 µM (active); `Cc1cccc(-c2nc(SCC(=O)Nc3cc(C)on3)c3c(=O)n(C)c(=O)n(C)c3n2)c1`: “inactive”.
As to `COc1ccc(OCCn2cc(C(=O)C3CCCCC3)c3ccccc32)cc1`, the Potency entry was “inactive”.
`Cc1nc2ccccc2n1C(=O)N1CCOCC1`: the Potency entry was “inactive”.
The same measure for `CCC(=O)Nc1cccc(C(=O)OCc2cc(=O)n3nc(CC)sc3n2)c1`: “inactive”; for `COc1ccccc1-n1nnnc1S(=O)(=O)Cc1ccc(Cl)cc1`: 6.31 µM (active).
Regarding `COc1ccc(Cl)cc1NC(=O)CCC(=O)c1ccc(C)cc1`, the Potency result is “inactive”.
Next, `CCCc1nnc(NC(=O)CN2C(=O)c3ccccc3S2(=O)=O)s1`: 12.6 µM (active).
`Cc1cccc(Cn2c(SCc3ccc(C(=O)N4CCC(C)CC4)cc3)nc3ccncc32)c1`: the Potency entry was “inactive”.
The same measure for `COc1ccc2oc(-c3ccc(C)c(NC(=O)c4sc5ccccc5c4Cl)c3)nc2c1`: “inactive”; for `Cc1oc2ccc(O)c(CN3CCC(C)CC3)c2c1C(=O)Nc1ccccc1`: “inactive”; for `CCN(C(=O)Cn1cnc2sc(C)c(S(=O)(=O)N3CCN(c4ncccn4)CC3)c2c1=O)c1ccccc1F`: “inactive”.
Next, `c1ccc(Nc2nc(-c3ccncc3)cs2)nc1`: “inactive”.
The same measure for `Cc1ccc2c(c1)N(C(=O)CCC(=O)NCc1ccccc1F)CC(C)O2` (stereo unspecified): “inactive”; for `CSc1nc(Nc2ccc(F)cc2)cc(-c2ccccc2)n1`: 12.6 µM (active).
Turning to `Cc1cccc(C2CC(=O)Oc3c2c(=O)n(C)c2ccccc32)c1` (stereo unspecified), the Potency result is “inactive”.
The same measure for `CC1(C)N=C(SCc2ccccc2Cl)c2ccccc2N1`: “inactive”.
Next, `O=C(CN1CCCCC1)N1c2ccccc2Sc2ccc(C(F)(F)F)cc21`: “inactive”.
Take `CCOC(=O)c1c(S(=O)(=O)N2CCCC(C(=O)NCc3cccc(C)c3)C2)c(C)n(C)c1C` (stereo unspecified): the Potency result is “inactive”.
As for `Cc1cccc(OCCSc2nc3ccccc3n2CC(=O)N2CCCCC2)c1C`, the Potency result is “inactive”.
Next, `CCn1nc(C(=O)OCC(=O)N2c3ccccc3CC2C)c2ccccc2c1=O` (stereo unspecified): “inactive”.
The same measure for `CCOc1cc(C(=O)Nc2ncccn2)cc(OCC)c1OCC`: “inactive”; for `O=C(NCCCN1CCN(C2CCCCC2)CC1)Nc1ccccc1C(F)(F)F`: “inactive”.
As to `COc1cc(CNCCSc2nnnn2C)ccc1OCc1ccc(Cl)cc1Cl`, the Potency was 25.1 µM (active).
The same measure for `CCCCOc1ccc(Cn2c(=O)oc3ccc(C)cc32)cc1OC`: “inactive”; for `COc1c2c(cc3occ(-c4ccc5c(c4)OCO5)c(=O)c13)OC(C)(C)C=C2`: 10 µM (active); for `CCC(=O)N1c2ccc(S(=O)(=O)CCC(=O)N3CCN(c4ccccc4)CC3)cc2CC1C` (stereo unspecified): “inactive”.
Next, `Cc1ccc(Nc2ccc3cc(S(=O)(=O)N4CCCCC4)ccc3n2)cc1F`: “inactive”; `O=C(Nc1cccc(NC(=O)c2ccco2)c1)c1cnccn1`: “inactive”; `Cc1oc2ccc(O)c(CN3CCOCC3)c2c1C(=O)Nc1cccc(Cl)c1C`: “inactive”.
The same measure for `O=C(O)c1ccc(NC(=O)c2cccs2)cc1`: “inactive”; for `CCOC(=O)c1cccc(NC(=O)C(Cc2ccccc2)NS(=O)(=O)c2cccc3nsnc23)c1` (stereo unspecified): “inactive”; for `Cc1c(NC(=O)C(C)(C)C)cccc1-c1nc2ccccc2s1`: 15.8 µM (active).
On to `CCCS(=O)(=O)c1ncc(Cl)c(C(=O)Nc2scc(-c3ccccc3)c2C(=O)OCC)n1`, for which the Potency was 7.94 µM (active).
The same measure for `O=C(CC(c1cccs1)N1Cc2ccccc2C1=O)Nc1ccc(F)c(F)c1` (stereo unspecified): “inactive”; for `c1ccc(Nc2n[nH]nc2-c2ccccc2)cc1`: “inactive”; for `Cc1ccccc1-c1nc(CS(=O)(=O)CC(=O)N2CCc3ccccc3C2)c(C)o1`: “inactive”.
Next, `Cc1ccccc1-c1nc(CS(=O)(=O)CC(=O)NC(C)c2ccccc2)c(C)o1` (stereo unspecified): “inactive”; `Cc1cc(C)c2c(n1)nn1c(N3CCOCC3)cc(C)nc21`: “inactive”; `c1ccc(-n2ncc3c2ncn2c(C4CCCCC4)nnc32)cc1`: “inactive”.
As for `CNC(=O)CN1C(=O)c2ccccc2S1(=O)=O`, the Potency entry was “inactive”.
Next, `CCN(CC)c1cc(NC2CCCCC2)c2c3c(onc13)-c1ccccc1C2=O`: “inactive”.
The same measure for `CCOc1ccc(C(=O)/C=C/c2cn(CC(O)CN3CCCCCC3)c3ccccc23)cc1` (stereo unspecified): 10 µM (active).
As for `CC1=C(C(=O)N2CCN(c3cccc(C(F)(F)F)c3)CC2)C2(CCCCC2)OC1=O`, the Potency result was “inactive”.
Next, `COc1ccccc1C(=O)Nc1c(C(=O)Nc2ccc(C)cc2)oc2ccccc12`: “inactive”; `Cc1ccc(N2CCN(C(=O)CCc3c(C)nc4c(c3C)c(=O)n(C)c(=O)n4C)CC2)c(C)c1`: “inactive”; `COc1ccc(CCNC(=O)c2cc3cccc4c3n2CC(C)S4)c(OC)c1OC` (stereo unspecified): “inactive”.
Next, `CCN(CC)C(=O)CSc1ncnc2c1cnn2-c1ccccc1`: “inactive”; `O=C(CN1CCCCCC1)N1c2ccccc2Sc2ccc(C(F)(F)F)cc21`: “inactive”.
The same measure for `CCOc1ccc(-c2nnc(-c3ccco3)o2)cc1`: 12.6 µM (active); for `CNC(=O)CN1C(=O)c2cccnc2Sc2ccccc21`: “inactive”.
On to `COc1cccc(C(=O)N(Cc2cccc(Cl)c2)Cc2ccco2)c1`, for which the Potency result is “inactive”.
The same measure for `Cc1ccc(NC(=O)c2nc(S(=O)(=O)Cc3cccc(C)c3)ncc2Cl)cc1`: 10 µM (active); for `O=C(O)Cc1ccc(NC(=O)c2cccs2)cc1`: “inactive”; for `Cc1ccccc1N1CC(c2nc3ccccc3[nH]2)CC1=O` (stereo unspecified): “inactive”.
The same measure for `CSc1nn(Cc2cccc(C)c2)c(N)c1S(=O)(=O)c1ccccc1`: “inactive”; for `CCCCNc1ccc(-c2nc(-c3ccncc3)no2)cc1[N+](=O)[O-]`: “inactive”.
As to `CCOC(=O)c1ccccc1NS(=O)(=O)c1ccc(OC)cc1`, the Potency entry was “inactive”.
Next, `CCCCN(CCCNC(=O)c1cc(Nc2ccccc2OC)nc2ccccc12)c1ccccc1`: “inactive”.
Next, `Cc1cccc(N2CCN(C(=O)c3oc(=O)c4ccccc4c3-c3ccccc3)CC2)c1C`: “inactive”; `O=S(=O)(c1ccc(C2CCCCC2)cc1)N1CCN(c2ccc(Cl)c(Cl)c2)CC1`: “inactive”.
The same measure for `CC(C)CC(=O)NCC(c1ccc2c(c1)OCO2)N1CCN(c2ccc(F)cc2)CC1` (stereo unspecified): “inactive”.
For `O=C(CSc1nccn1Cc1ccc(F)cc1)NCc1ccccc1`, the Potency result was “inactive”.
The same measure for `COc1ccccc1CNC(=O)CCCn1c(=O)c2ccccc2n(CC(=O)Nc2ccc(C)cc2Cl)c1=O`: “inactive”; for `Cc1nc(-c2ccc(NC(=O)c3cccs3)cc2)cs1`: 2.51 µM (active).
The same measure for `Cc1ccnc(NC(=O)c2ccc(NC(=O)c3ccco3)cc2)c1`: “inactive”.

Values taken from PubChem BioAssay AID902 (National Center for Advancing Translational Sciences (NCATS), 2007).
